A selection: hits, their analogues and other compounds. The true share with any hit is near 1.5%.
PLCg1 inh: PLC-gamma1 enzyme inhibitors, primary screen, biochemical, fluorescence, purified enzyme; fluorogenic substrate; inhibition, % at 12.2 µM; 0.84% of 370,000 active; AID 720700, 2013
HGIII-sPLA2 inh: human group III sPLA2 inhibitors, primary screen, biochemical, QFRET, BODIPY PC-A2 liposome substrate; QFRET BODIPY PC-A2 liposome hydrolysis, fluorescence; 0.56% of 370,000 active; inhibition, % at 12.2 µM;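 active means inhibition above mean plus 3 SD of compounds lying within the high and low control bounds, cut at about 19% in these data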
DAGLB inh: DAGLB lipase inhibitors, primary screen, biochemical, fluorescence, HTS; Diacylglycerol lipase-beta (Homo sapiens), Q8NCG7; inhibition, % at 5.17 µM; HEK293T DAGLB membrane lysate, EnzChek fluorogenic substrate; 0.059% of 340,000 active; AID 504411, 2011; in the data active means inhibition above about 34%
Target sequence (Q8NCG7 whole entry, looked up): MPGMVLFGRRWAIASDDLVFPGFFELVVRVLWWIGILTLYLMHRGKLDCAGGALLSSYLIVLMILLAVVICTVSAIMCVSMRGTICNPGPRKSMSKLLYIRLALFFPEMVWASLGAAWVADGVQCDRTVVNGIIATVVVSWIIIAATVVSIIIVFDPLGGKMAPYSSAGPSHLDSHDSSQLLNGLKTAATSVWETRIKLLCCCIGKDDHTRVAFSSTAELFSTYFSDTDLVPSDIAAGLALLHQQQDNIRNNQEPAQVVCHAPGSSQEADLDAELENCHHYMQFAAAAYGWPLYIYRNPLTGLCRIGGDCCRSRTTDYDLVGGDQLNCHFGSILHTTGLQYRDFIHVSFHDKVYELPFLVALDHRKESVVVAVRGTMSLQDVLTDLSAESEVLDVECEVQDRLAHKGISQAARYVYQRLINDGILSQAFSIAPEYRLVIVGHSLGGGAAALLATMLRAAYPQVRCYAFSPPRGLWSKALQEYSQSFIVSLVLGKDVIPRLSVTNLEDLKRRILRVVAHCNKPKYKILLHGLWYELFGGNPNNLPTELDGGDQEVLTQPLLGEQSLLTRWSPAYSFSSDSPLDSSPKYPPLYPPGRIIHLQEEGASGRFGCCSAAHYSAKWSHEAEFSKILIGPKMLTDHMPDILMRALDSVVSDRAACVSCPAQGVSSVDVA
PLC-beta3 inh: human PLC-beta3 inhibitors, primary screen, biochemical, fluorescence; Purified PLC-beta3, fluorogenic substrate; inhibition, % at 12.2 µM; 0.18% of 370,000 active; AID 720704, 2013; in the data active means inhibition above about 11%
PLCgamma1 ctr: PLC-gamma1 enzyme inhibitors, counter-screen for PLC-beta3 inhibitor project, biochemical, fluorescence. inhibition, % at 12.3 µM. 3.1% of 3,300 active. shares compounds with PLCg1 inh. purified PLC-gamma1, fluorogenic substrate
PLCbeta3 conf: PLC-beta3 inhibitor confirmation, biochemical, fluorescence, purified enzyme; shares compounds with PLCg1 inh; fluorogenic substrate fluorescence; inhibition, % at 12.3 µM; 1% of 3,300 active; AID 743261, 2014; in the data active means inhibition above about 11%
Each line names hits and unclear results; the compound was inactive in the other large screens (follow-up assays come after a bar, where shown). Unless noted, no stated cut-off is given here; in the data, active means inhibition above about 9.5%; inactive means the rest.

CC(Cl)C(=O)N1CCC(C(=O)NC2CCCc3ccccc32)CC1 (stereo not drawn)	none (no result: DAGLB inh)
CC1CCCCC1N=CC1=C(O)CC(C)(C)CC1=O (stereo not drawn)	PLCg1 inh 11 | PLCgamma1 ctr inactive | PLCbeta3 conf inactive
CC(=O)Nc1c(-c2ccccc2Cl)c(=O)c2ccccc2n1C	none
O=c1c2ccccc2sn1-c1ccc(Cl)cc1Cl	PLC-beta3 inh 15.9 | PLCgamma1 ctr inactive | PLCbeta3 conf inactive
CC(C)N(C(=O)[C@H]1C[C@H](CC(=O)NCCN2CCOCC2)C(=O)N2CCc3c([nH]c4ccc(Cl)cc34)[C@]12C)C(C)C	PLCg1 inh 9.9 | PLCgamma1 ctr inactive | PLCbeta3 conf inactive
COC(=O)c1cc(C2(c3c[nH]c4ccccc34)CCN(C(=O)OC(C)(C)C)CC2)n2ccccc12	none (no result: DAGLB inh)
COc1ccc(C(=O)NCC(=O)OCC(=O)c2ccc(Cl)cc2)cc1OC	none
COCC(=O)N(C[C@H]1[C@H](c2ccccc2)[C@@H](CO)N1C(=O)NC(C)C)C(C)C	none (no result: DAGLB inh)
Cc1ccc(CNC(=O)O[C@H]2CC[C@@]34CCCN3C(=O)CCC[C@H]4[C@H]2C)o1	none (no result: DAGLB inh)
O=C(Nc1ccccc1Cl)c1cc(C2CCCN(C(=O)CCc3ccccc3)C2)on1 (stereo not drawn)	PLCg1 inh 9.8 (no result: DAGLB inh) | PLCgamma1 ctr inactive | PLCbeta3 conf inactive
COC(=O)[C@]12C[C@H](CC(=O)NCCC(C)C)C(=O)N(Cc3ccco3)C1=C[C@H](C(C)C)O[C@@H]2C1CC1	none (no result: DAGLB inh)
CC(C)CCNC(=O)C(c1ccncc1)N(C(=O)Cn1nnc(-c2ccc(F)cc2)n1)c1ccccc1F (stereo not drawn)	PLCg1 inh 10.1 | PLCgamma1 ctr inactive | PLCbeta3 conf inactive
CCN1C(=O)CC(NNC(=O)c2ccccc2)C1=O (stereo not drawn)	none
CC(=O)Nc1nnc(CCS(=O)(=O)c2ccc(C)c(C)c2)s1	PLCg1 inh 14 | PLCgamma1 ctr inactive | PLCbeta3 conf inactive
Cn1ccc2cc(S(=O)(=O)N3CCN(S(=O)(=O)c4c(F)cccc4F)CC3)ccc21	none (no result: DAGLB inh)
O=C(CSc1nnc(Cc2ccccc2)n1-c1cccc(Cl)c1)N1CCOCC1	none
Cc1cc(SCC(=O)N2CCCC2=O)nc2ccccc12	PLCg1 inh 12 | PLCgamma1 ctr inactive | PLCbeta3 conf inactive
Nc1nc2c(ncn2[C@@H]2O[C@H](CNCc3ccc(F)c(N4CCOCC4)c3)[C@@H](O)[C@H]2O)c(=O)[nH]1	none (no result: DAGLB inh)
N#C/C(=C\c1ccco1)C(=O)NCC1CCCO1 (stereo not drawn)	PLCg1 inh 11, PLC-beta3 inh 13 | PLCgamma1 ctr inactive | PLCbeta3 conf inactive
COc1cccc(-c2nnc(SCC(=O)Nc3ccc(Oc4ccccc4)cc3)n2Cc2ccco2)c1	none (no result: DAGLB inh)
S=C(NCc1ccccc1)Nc1ccc2cn[nH]c2c1	none
NC(c1csc(NC(=O)Nc2cccc(Cl)c2)n1)c1ccccc1Cl (stereo not drawn)	none (no result: DAGLB inh)
O=C1C(=O)N(Cc2ccc(-c3ccc(F)nc3)cc2)c2ccc(OC(F)(F)F)cc21	none (no result: DAGLB inh)
Cc1cccc(N/C=C/C(=O)c2ccc(Cl)cc2)c1	none
CCC(=O)Nc1ccc(C(=O)NNC(=O)c2ccc(C)cc2)cc1	none
Cc1c(N2C(=O)c3cccc4cccc(c34)C2=O)c(=O)n(-c2ccccc2)n1C	PLCg1 inh 9.8, PLC-beta3 inh 12 | PLCgamma1 ctr 14 | PLCbeta3 conf inactive
CN1CC(=O)N(CC(=O)Nc2ccc(N(C)C)cc2)c2ccccc2C1=O	PLCg1 inh 13 | PLCgamma1 ctr inactive | PLCbeta3 conf inactive
COC(=O)C1CN(Cc2cn(Cc3ccccc3)nn2)CCS(=O)(=O)N1Cc1ccc(C)cc1 (stereo not drawn)	none (no result: DAGLB inh)
O=[N+]([O-])c1ccc(NC(=S)NCc2ccncc2)cc1	none
COCCCN1CCC2(CCC(c3ccccc3)CC2)C1=O (stereo not drawn)	none (no result: DAGLB inh)
COC(=O)C1=C(C(=O)OC)[C@@H]2N(C)c3ccc(OC)cc3[C@@]23C[C@@H](C(=O)OC)N(C(=O)NCCBr)C3=N1	none (no result: DAGLB inh)
CC1C(=O)Nc2ccccc2N1C(=O)c1ccc(Cl)c(Cl)c1 (stereo not drawn)	none
CN(C)CCCNS(=O)(=O)c1ccc(NC2CCCCCC2)c([N+](=O)[O-])c1	PLCg1 inh 15.0 | PLCgamma1 ctr inactive | PLCbeta3 conf inactive
O=C(Nc1ccc(F)cc1)OCCCN1C(=O)CCC12CCCCC2	none (no result: DAGLB inh)
CSc1cnn(CCC#N)c(=O)n1	PLCg1 inh 11.6 (no result: DAGLB inh) | PLCgamma1 ctr inactive | PLCbeta3 conf inactive
C[C@H]1[C@@H](OC(=O)Nc2ccc(Br)cc2)CC[C@@]23CCCN2C(=O)CCC[C@@H]13	none (no result: DAGLB inh)
COc1ccc(OC)c(CN2C(=O)c3ccnn3CC2(C)c2nnnn2C2CCCC2)c1 (stereo not drawn)	none (no result: DAGLB inh)
CCC[C@H]1[C@@H](OC(=O)N2CCCC2)CC[C@@]23CCCN2C(=O)CCC[C@@H]13	none (no result: DAGLB inh)
Cc1onc(-c2ccccc2)c1C(=O)NCc1ccc2c(c1)OCO2	none
CC1CCCN(C(=O)C23CCC(C)(C(=O)C2)C3(C)C)C1 (stereo not drawn)	PLC-beta3 inh 11 | PLCgamma1 ctr inactive | PLCbeta3 conf inactive
CCCC(C)C(=O)Nc1cc([N+](=O)[O-])ccc1F (stereo not drawn)	PLCg1 inh 9.7 | PLCgamma1 ctr inactive | PLCbeta3 conf inactive
CSc1nc(=O)n(CCC#N)nc1SC	PLC-beta3 inh 11.5 (no result: DAGLB inh) | PLCgamma1 ctr inactive | PLCbeta3 conf inactive
CCNC(=O)C1(C)CCN(C(=O)c2ccc(OC)c(OC)c2)C1 (stereo not drawn)	PLCg1 inh 9.7 (no result: DAGLB inh) | PLCgamma1 ctr inactive | PLCbeta3 conf inactive
CC(C)(C)OC(=O)NCc1cc(F)ccc1/C=C/S(=O)(=O)NC1CCCC1	PLCg1 inh 9.8 (no result: DAGLB inh) | PLCgamma1 ctr inactive | PLCbeta3 conf inactive
CC(=O)N1CCc2ccccc2C1CC(=O)O (stereo not drawn)	PLCg1 inh 11 | PLCgamma1 ctr inactive | PLCbeta3 conf inactive
O=S(=O)(c1ccccc1)c1cnn(-c2ccccc2)c1-c1ccc(F)cc1	PLC-beta3 inh 14.7 | PLCgamma1 ctr inactive | PLCbeta3 conf 12.5
O=C(Nn1c(C2CCC2)nc2ccccc2c1=O)c1cccs1	PLC-beta3 inh 15 | PLCgamma1 ctr inactive | PLCbeta3 conf inactive
Cc1cccc(NC(=O)n2ccc3ccc(-c4ccc5cc[nH]c5c4)cc32)c1	none (no result: DAGLB inh)
CCCCCCOc1ccc(C(=O)O)cc1C#N	PLCg1 inh 9.8 | PLCgamma1 ctr inactive | PLCbeta3 conf inactive
Cn1c(=O)cc(OCCCC(=O)Nc2cc(-c3ccncc3)ccn2)c2ccccc21	none (no result: DAGLB inh)
O=C1c2ccccc2C(=O)N1CCCCN(C(=O)c1ccc([N+](=O)[O-])cc1)c1ccc(Cl)cc1	PLCg1 inh 11.6 | PLCgamma1 ctr inactive | PLCbeta3 conf inactive
C[C@H]1CCC[C@]2(O[C@@H](CCO)C[C@@H](O)[C@@H]2O)O1	PLCg1 inh 9.9 | PLCgamma1 ctr inactive | PLCbeta3 conf inactive
Cc1c(C(=O)NCc2cccnc2)sc2ncn(CC(=O)N3CCCCC3C)c(=O)c12 (stereo not drawn)	PLCg1 inh 11 | PLCgamma1 ctr inactive | PLCbeta3 conf inactive
